Assay outcomes from PubChem.
Ecoli rRNA inh: reduced GFP signal of wild-type E. coli, primary screen, bacterial rRNA inhibitor project, GFP/RFP fluorescence, OD600, single point; 350,000 compounds, 1.6% hits; GFP signal change (wild-type ribosome), % (no concentration beside the values); AID 720706, 2013; E. coli WT GFP vs humanized-ribosome RFP mutants, 24 h; hits give low values; DMSO median 0, no signal -100;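 active = significant combined selectivity score with lowered wild-type GFP, culture density cut under 30%, mutant RFP and density less affected; inactive = any of these conditions unmet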
MLL AF4-AF9 inh: inhibitors of AF4 peptide binding to AF9, primary screen, biochemical, AlphaScreen, biotin-AF4 peptide, FLAG-AF9, single point. Protein AF-9 (Homo sapiens), P42568. inhibition, % at 10 µM. 350,000 compounds, 0.47% hits;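 active = every replicate reaching a set inhibition limit, whatever the replicate mean, cut at about 25% in these data; inconclusive = mean inhibition reaches that limit but some replicates miss it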
Target sequence (P42568 whole entry, looked up): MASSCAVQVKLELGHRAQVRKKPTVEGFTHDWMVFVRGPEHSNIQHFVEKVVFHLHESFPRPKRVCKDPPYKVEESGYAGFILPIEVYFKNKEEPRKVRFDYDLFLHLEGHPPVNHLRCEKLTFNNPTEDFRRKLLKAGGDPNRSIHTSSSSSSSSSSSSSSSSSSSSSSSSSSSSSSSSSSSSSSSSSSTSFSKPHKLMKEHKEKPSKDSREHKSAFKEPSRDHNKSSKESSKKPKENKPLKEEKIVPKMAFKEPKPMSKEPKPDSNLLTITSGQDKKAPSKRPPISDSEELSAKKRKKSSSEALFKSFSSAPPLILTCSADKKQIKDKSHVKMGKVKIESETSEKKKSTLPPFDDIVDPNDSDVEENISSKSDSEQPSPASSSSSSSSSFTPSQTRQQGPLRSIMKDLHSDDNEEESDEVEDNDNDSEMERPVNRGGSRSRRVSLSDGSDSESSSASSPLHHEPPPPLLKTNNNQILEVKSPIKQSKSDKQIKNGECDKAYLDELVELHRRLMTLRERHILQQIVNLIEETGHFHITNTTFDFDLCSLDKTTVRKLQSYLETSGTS
MITF act: activators of MITF-driven TRPM1 promoter reporter, primary screen, cell-based, SK-MEL-5, luciferase, single point; SK-MEL-5 TRPM1-promoter luciferase, 24 h; % of positive control, neutral wells = 0; activation, % at 12.5 µM; 300,000 compounds, 0.75% hits;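 active = mean activation of at least 80% with every replicate also reaching 80%; inconclusive = mean reaches 80% but some replicate falls short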
esBAF inh: Bmi1 luciferase reporter increase in mESCs, primary screen, esBAF inhibitor project, mouse ES cells, Bmi1 luciferase knock-in, single point. 24 h; 100% = twice the neutral-well signal. reporter increase, % at 12.5 µM. 350,000 compounds, 2% hits. AID 602393, 2012; in the data active = activation above about 40%; inconclusive = no clear call, values can overlap the other calls;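 note: a rise in the Bmi1 reporter signal indicates esBAF inhibition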
Wnt act: Wnt/beta-catenin pathway activators, primary screen, cell-based, plate reader, single point | Wnt/beta-catenin reporter cell assay, activator | activation, % at 9.35 µM | 300,000 compounds, 1.2% hits | AID 743398, 2014; in the data active = activation above about 30%, passing the limit was not always enough; inconclusive = no clear call, values can overlap the other calls
Numbers stand for hits; . = inactive; ? = inconclusive; / = no result given. A selection: hits, their analogues and other compounds. The true share with any hit is near 3.7%.

SMILES	Ecoli rRNA inh	MLL AF4-AF9 inh	MITF act	esBAF inh	Wnt act
COc1ccc2oc3ccc(OC)cc3c(=O)c2c1	/	/	/	98	/
CCCOc1ccc(-c2c(C(=O)N/N=C/C3CCCCC3)nnn2-c2nonc2N)cc1	.	.	.	.	.
CSCc1ccc(C(=O)OCc2nc3ccccc3s2)o1	-15.5	.	.	/	.
COCC(=O)N1CC[C@@H]2[C@H]1c1cc(-c3cccc(C(=O)N(C)C)c3)ccc1N[C@@H]2CO	.	/	/	.	/
CCC(c1nnc(SCC(=O)Nc2cccc(S(N)(=O)=O)c2)n1-c1ccc(OC)cc1)N(C)C (configuration not stated)	.	.	.	.	.
O=C(OCc1nc2ccccc2s1)c1cnccn1	/	/	.	54.8	/
Fc1cccc(CCN2C(=S)NC[C@@H]2CC2CCCCC2)c1	-23.0	.	.	.	.
O=C(COC(=O)c1cccc(O)c1)Nc1ccc(OC(F)F)cc1	-25.1	.	.	/	.
COc1ccc2c(c1)C(c1ccc(N3CCOCC3)cc1)=NNC(c1cccnc1)=N2	-17	.	.	/	.
CC(C)NC(=O)Nc1ccc2c(c1)C(=O)N([C@@H](C)CO)C[C@@H](C)[C@H](CN(C)C(=O)c1ccccc1)OCCCC[C@H](C)O2	.	/	/	.	/
Clc1cccc(-c2cc3nc4c(c(NCc5ccco5)n3n2)CCCC4)c1	/	/	.	44	/
CN1C(=O)c2cc(NC(=O)c3ccccc3F)ccc2OC[C@@H]2O[C@H](CC(=O)NCc3ccc4c(c3)OCO4)CC[C@@H]21	.	.	/	.	/
O=C(NCCc1ccccc1)c1ccc2c(c1)N(Cc1ccccc1)C(=O)CS2=O (configuration not stated)	.	.	.	.	.
COc1cccc(C(=O)Nc2cccc(C(=O)NC3=NN(c4c(Cl)cc(Cl)cc4Cl)C(=O)C3)c2)c1	/	/	/	.	32
Cc1cccc(-c2ccc([C@@H]3[C@H]4CN(C(=O)c5cccnc5)CCCCN4[C@H]3CO)cc2)c1	.	.	/	/	/
O=C(CN1CCOCC1)Nc1ccc(-c2nc3ccccc3[nH]2)cc1	/	/	84	/	/
CCCOC(=O)c1ccc(NC(=O)CCC(=O)OCC)cc1	/	/	.	.	/
CCn1c(C)nc2cc(C(=O)N/N=C/c3ccc(OC)cc3)ccc21	.	.	.	/	.
N#Cc1c(N)nc2c(c1N)CC(CO)O2 (configuration not stated)	/	/	.	.	/
COC(=O)C[C@@H]1CC[C@H](NC(=O)Nc2ccc(C(F)(F)F)cc2)[C@@H](CO)O1	.	.	/	.	/
C[C@@H]1CN([C@H](C)CO)C(=O)c2cccc(NS(=O)(=O)c3ccc(Cl)cc3)c2O[C@@H]1CN(C)C(=O)NC1CCCCC1	.	.	/	.	/
O=C(Nc1cccnc1Oc1ccc(Cl)cc1)c1cccc2ccccc12	.	/	.	.	.
COc1ccc(NC(=O)O/N=C/c2ccccc2Cl)cc1	-13	.	.	/	.
Cc1c(Cl)ccc2sc(NC(=O)C3CC3)nc12	.	.	/	53	.
Cc1ccc(C2CC(C(F)(F)F)n3nc(C(=O)NCc4c(C)nn(C)c4C)c(Cl)c3N2)cc1 (configuration not stated)	/	/	.	.	.
SMILES	Ecoli rRNA inh	MLL AF4-AF9 inh	MITF act	esBAF inh	Wnt act
CC(=O)c1cccc(NC(=O)c2cc3ccccn3n2)c1	.	.	/	54	?
CC1CCc2c(sc(NC(=O)/C=C/c3cccs3)c2C(=O)O)C1 (configuration not stated)	.	.	.	53.1	.
CC1CCN(S(=O)(=O)c2ccc(Cl)s2)CC1	/	/	.	.	.
Oc1ccc(-c2cc(-c3ccc(O)cc3)nc(-c3ccccc3)n2)cc1	.	.	.	.	.
CCOC(=O)c1c(C)[nH]c(C=Nc2ccc(OC)cc2)c1O	/	/	.	?	.
COc1cc(C)ccc1OCc1cc(C(=O)NCc2ccncc2)no1	.	.	.	52	?
Cc1ccc(SCc2[nH]nc3c2C2(CCSCC2)C(C#N)=C(N)O3)cc1	/	/	.	.	/
O=C(NNCc1ccccc1)c1ccccn1	.	.	.	.	36
Cc1ccc(-c2nnc(N3CCN(C(=O)COc4cccc(C)c4)CC3)c3ccccc23)cc1	-33	.	.	.	.
COC(=O)C(Cc1c[nH]c2ccccc12)NC(=O)c1ccc2nc[nH]c2c1 (configuration not stated)	.	.	.	77.2	35.8
COc1cccc(/C=C/c2ccc3cccc(O)c3n2)c1	.	.	.	.	?
